Most compounds without a hit are left out; they make up all but 3.2% or so of the library.
FBA Mtb inh = Mtb fructose-bisphosphate aldolase inhibition. purified M. tuberculosis FBA, fluorescence read-out. 360,000 compounds, 2.3% hits. inhibition, % at 1 µM; in the data active = inhibition above about 27%;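 note: 0% = vehicle and 100% = reference inhibitor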
Mtb UGM inh = inhibitors of M. tuberculosis UDP-galactopyranose mutase; P9WIQ1; purified UGM, fluorescence polarization probe displacement; inhibition, % at 10 µM; 320,000 compounds, 0.06% hits; AID 504406; in the data active = inhibition above about 10%, passing the limit was not always enough
Target sequence (P9WIQ1 whole entry, looked up): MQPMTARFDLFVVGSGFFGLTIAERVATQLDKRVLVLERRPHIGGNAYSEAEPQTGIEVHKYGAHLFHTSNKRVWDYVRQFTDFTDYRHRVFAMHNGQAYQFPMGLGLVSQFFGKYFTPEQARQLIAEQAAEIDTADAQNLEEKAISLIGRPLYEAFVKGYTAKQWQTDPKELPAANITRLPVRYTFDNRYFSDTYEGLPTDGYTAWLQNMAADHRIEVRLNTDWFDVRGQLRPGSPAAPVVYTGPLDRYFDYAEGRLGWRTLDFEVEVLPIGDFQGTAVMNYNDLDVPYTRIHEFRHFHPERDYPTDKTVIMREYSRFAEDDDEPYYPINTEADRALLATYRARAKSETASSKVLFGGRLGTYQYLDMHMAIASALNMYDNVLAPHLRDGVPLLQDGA
GDH-TPI counter = GDH-TPI coupled enzyme inhibition counter-screen; GDH-TPI coupled enzyme counterscreen, NADH absorbance; inhibition, % at 4.8 µM; 360,000 compounds, 1.2% hits; in the data active = inhibition above about 30%;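 note: 0% = DMSO wells and 100% = wells lacking the enzyme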
Mtb bLac sens = beta-lactam sensitization of Mtb H37Rv | M. tuberculosis H37Rv growth with meropenem, percent inhibition | inhibition, % at 25 µM | 330,000 compounds, 0.27% hits; call rule not given here;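 note: growth measured after seven days incubation then overnight dye step; 0% = bacteria only wells and 100% = bacteria with antibiotic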
Rv3671c protease = Rv3671c (M. tuberculosis) protease inhibition; P9WHR9; inhibition, % at 5.96 µM; 320,000 compounds, 0.048% hits; AID 2606; in the data active = inhibition above about 38%;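 note: extracellular domain of Rv3671c used as enzyme; 0% = enzyme with DMSO and 100% = no enzyme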
SSB-PriA inh = blocks PriA binding to SSB C-terminal tail; AlphaScreen SSBct-PriA binding, biotinylated peptide; inhibition, % at 33 µM; 430,000 compounds, 0.6% hits; AID 1272365; in the data active = inhibition mostly above about 37%, no sharp cut-off; inactive = mostly below about 20%;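 note: plate controls were negative control peptide for no effect and reference peptide for full effect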
* marks the source's active call; other numbers are inactive results; i = inactive; ? = inconclusive; nt = no result given; + = active, no number.

SMILES	FBA Mtb inh	Mtb UGM inh	GDH-TPI counter	Mtb bLac sens	Rv3671c protease	SSB-PriA inh
CCCN1CCCc2cc(CCNS(=O)(=O)c3ccc(OC)c(OC)c3)ccc21	nt	nt	nt	nt	nt	67*
CC(=NNC(=O)CCc1c[nH]c2ccccc12)c1cccc([N+](=O)[O-])c1	nt	nt	nt	nt	nt	-9
CCN(CC)c1ccc(C=Nc2ccccc2)c(O)c1	-2	-1	34*	7	-6	5
COc1ccc(/C=N/N(C)c2cc(=O)n(C)c(=O)[nH]2)cc1OC	-2	-3	46*	3	3	nt
COc1ccc(CCNc2oc(-c3ccccc3)nc2S(=O)(=O)c2ccccc2)cc1OC	nt	nt	nt	nt	nt	9
O=[N+]([O-])c1ccccc1NN=C1CC2CC=CC12 (centres undefined)	nt	nt	nt	nt	nt	71*
CC1CCCC(C)N1N=Cc1ccc(C#N)cc1 (centres undefined)	nt	nt	nt	nt	nt	20
CCN(CC)C(=O)COc1ccc(/C=N/NC(=O)c2cc(-c3ccccc3OC)nc3ccccc23)cc1OC	-1	3	42*	-9	-6	nt
CC(C)N(C(=O)Cn1nc(-c2cccs2)c2sc(N3CCCC3)nc2c1=O)c1ccccc1	nt	nt	nt	nt	nt	-3
O=C(N/N=C/C(Cl)=C/c1ccc([N+](=O)[O-])cc1)C(=O)Nc1cccc(C(=O)O)c1	-2	3	37*	4	-10	i
O=C(CCc1ccc(O)c(O)c1)N/N=C/c1ccc2c(c1)OCO2	4	5	2	6	4	nt
COc1ccc(S(=O)(=O)NNC(=O)c2ccccc2-n2cccc2)cc1	-4	-1	-6	3	2	-21
COc1ccc(C(C)=NNC(=O)c2nnn(-c3nonc3N)c2CN(C)c2ccccc2)cc1	nt	nt	nt	nt	nt	7
COc1ccc(N=c2oc3cc(O)ccc3cc2C(=O)NCC2CCCO2)c(OC)c1 (centres undefined)	+	-1	32*	?	-2	5
O=C(O)c1ccc(/C=N/NC(=O)c2cc3c(ccc4ccccc43)o2)cc1	-2	1	57*	11	-5	nt
O=C(CSc1ncc(-c2ccc(F)cc2)n1Cc1ccco1)Nc1ccc2c(c1)OCO2	-5	?	2	-6	-2	30
Cc1ccnc(Nc2ccc(NCCNC(=O)Nc3ccc(F)c(Cl)c3)nn2)c1	nt	nt	nt	nt	nt	96*
O=C(Nc1ccccc1)Nc1nc(S(=O)(=O)Cc2ccccc2)ns1	nt	nt	nt	nt	nt	-15
CCN1C(=O)c2cccc3c(NC(=O)c4c(F)cccc4F)ccc1c23	nt	nt	nt	nt	nt	-8
Cc1cc(/C=N\NC(=O)c2cccs2)c(C)n1-c1ccc2ncccc2c1	0	0	37*	99	5	nt
CCOc1ccc2[nH]c3c(NCCN(CC)CC)ncnc3c2c1	21	1	7	6	5	5
O=C(Cn1cncn1)N1CCCC(Cc2nc(C3CC3)no2)C1 (centres undefined)	nt	nt	nt	nt	nt	-10
COC(=O)C1=CNC=C(C(=O)OC)C1c1ccccc1Cl	+	-1	8	-6	5	-14
Cc1ccc(C(=O)N/N=C\c2ccc(-c3ccc(Cl)c(Cl)c3)o2)cn1	4	-1	63*	92	-26	nt
Cc1ccccc1C=NNc1nc2ccccc2[nH]1	nt	nt	nt	nt	nt	1
SMILES	FBA Mtb inh	Mtb UGM inh	GDH-TPI counter	Mtb bLac sens	Rv3671c protease	SSB-PriA inh
CS(=O)(=O)N1CCN(c2ccc([N+](=O)[O-])c(N3CCCC3)c2)CC1	nt	nt	nt	nt	nt	57*
CC(=O)N1CCN(CCN2C(C)=CC(=C(C#N)C#N)C=C2C)CC1	2	-3	11	-1	-1	-2
Cc1noc(C)c1S(=O)(=O)N1CCc2nc(NC(=O)c3ccco3)sc2C1	nt	nt	nt	nt	nt	-5
CC(Oc1ccc2c3c(c(=O)oc2c1)CCCC3)C(=O)NCCCn1ccnc1 (centres undefined)	25	-1	16	0	-4	7
COc1ccc(N2CCN(c3oc(-c4ccco4)nc3C#N)CC2)cc1	-3	-5	21	1	-11	15
COc1ccc(/C=N/NC(=O)c2ccc(O)cc2O)cc1CSc1ccccn1	-1	-1	38*	0	-2	nt
CSc1nn(CC(=O)Nc2ccc3c(c2)OCO3)c(N)c1-c1nc(-c2ccccc2)no1	nt	nt	nt	nt	nt	6
N#Cc1c(-c2ccc(Cl)cc2)c(C#N)c(=O)n(N)c1N	-4	2	33*	0	4	2
CC(=O)N(C)c1ccc(NC(=S)NC(=O)/C=C/c2ccco2)cc1	-7	5	40*	2	-8	-7
C[C@H](NC(=O)C1CCN(S(=O)(=O)N2CCCC2)CC1)c1ccc(F)cc1	nt	nt	nt	nt	nt	-11
COc1cc2ccnc(C=O)c2cc1OC	5	nt	14	nt	nt	nt
O=[N+]([O-])c1cc(CN2CCCC2)ccc1Sc1ccc(Cl)cc1	0	-4	0	-1	1	43*
COc1ccc(C(C#N)N2CCC(c3ccccc3)=N2)cc1OC (centres undefined)	1	nt	-8	-5	7	-3
Cc1[nH]c2ccccc2c1/C=N/NC(N)=S	-1	-1	37*	92	5	nt
CCCN1CCCc2cc(CCNS(=O)(=O)c3ccc(NC(=O)C(C)C)cc3)ccc21	nt	nt	nt	nt	nt	60*
COc1ccccc1C(=O)Cn1cccc(-c2nc(-c3ccccc3Cl)no2)c1=O	nt	nt	nt	nt	nt	-13
COc1ccc(OCc2nc(C#N)c(N3CCCC3)o2)cc1	nt	nt	nt	nt	nt	80*
CCCn1c(=O)c2[nH]c(-c3ccc(S(=O)(=O)O)cc3)nc2n(CCC)c1=O	+	3	9	-2	2	-9
CN(C)/C=C/C(=O)c1cccc(C(F)(F)F)c1	3	nt	50*	11	-6	10
Cn1nc([N+](=O)[O-])c(C(C#N)c2nc3ccccc3s2)c(Cl)c1=O (centres undefined)	nt	nt	nt	nt	nt	92*
Cc1ccc2nc(-c3ccc(N)cc3)sc2c1	+	-3	25	2	3	-2
CCC1SC(CC)C(=O)N(CC(=O)Nc2cc(Cl)ccc2OC)C1=O (centres undefined)	nt	nt	nt	nt	nt	-8
COc1ccc(CNC(=O)Cn2c3ccc(F)cc3c3ncn(Cc4ccccc4)c(=O)c32)cc1	nt	nt	nt	nt	nt	-21
Cc1ccccc1-n1ncc2c(C3CC3)nn(CC(=O)Nc3ccc(C(N)=O)cc3)c(=O)c21	nt	nt	nt	nt	nt	2
Cc1ccc(NC(=O)CN2CCC(C(=O)Nc3nc4ccccc4s3)CC2)c(C)c1	nt	nt	nt	nt	nt	-8
SMILES	FBA Mtb inh	Mtb UGM inh	GDH-TPI counter	Mtb bLac sens	Rv3671c protease	SSB-PriA inh
Cc1ccc2[nH]c(O)c(N=NC(N)=S)c2c1	-7	2	38*	-1	0	-1
O=C(Nc1nc(-c2ccccn2)cs1)c1ccc(Cl)c(S(=O)(=O)N2CCCCCC2)c1	nt	nt	nt	nt	nt	52
C[C@]12c3[nH]c4cc(-c5ccco5)ccc4c3CCN1C(=O)[C@@H](CC(=O)NCCC1=CCCCC1)C[C@@H]2C(=O)N1CCOCC1	15	nt	5	nt	nt	12
CCN(CC)c1ccc(C(=O)OCC(=O)NC(C)(C)C)cc1	-2	0	57*	-4	4	-7
COc1ccccc1C=NNC(=O)CCSc1ccccc1	nt	nt	nt	nt	nt	-7
COc1ccc2c(c1)c(=O)oc1cc(OCC(=O)N3CCCC(C)C3)ccc12 (centres undefined)	116*	0	17	2	-8	-11

Compound activity from PubChem.
